The AC50 is the midpoint of the concentration-response curve, whichever way the signal moves.

Activity calls are given as the source filed them. How the source made its calls: active means hit-call score of the fitted dose curve at least 0.9, where 1 is the maximum; inactive means score below 0.9.

Conditions in all cases: mRNA level, 48 h; actives raise or lower the signal
Read-out in assay [1]: Bcl-2 (BAX) gene, BAX (gene 581)
The experiment in a line: LTEA_HepaRG_BAX: Life Technologies and Expression Analysis (LTEA) Assay for Bcl-2 (BAX) gene using HepaRG (AID 2283470). The method, boiled down:
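Human HepaRG cells treated in duplicate for 48 h across eight concentrations (max 100 uM, 0.5% DMSO); BAX expression measured by qRT-PCR.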

Read-out in assay [2]: adenosine kinase (ADK) gene, ADK (gene 132)
Kind of assay: LTEA_HepaRG_ADK: Life Technologies and Expression Analysis (LTEA) Assay for adenosine kinase (ADK) gene using HepaRG (AID 2283471). The method, boiled down: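 HepaRG (human liver), 48 h chemical exposure, 8-pt half-log series, top 100 uM, 0.5% DMSO vehicle. Readout: ADK mRNA by qRT-PCR vs housekeeping genes; bidirectional curve fit relative to DMSO baseline.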

Read-out in assay [3]: Alpha-fetoprotein (AFP) gene, AFP (gene 174)
Kind of assay: LTEA_HepaRG_AFP: Life Technologies and Expression Analysis (LTEA) Assay for Alpha-fetoprotein (AFP) gene using HepaRG (AID 2283472). In outline:
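Measures AFP mRNA change in HepaRG after 48 h chemical exposure (8 half-log concentrations, highest 100 uM, 0.5% DMSO). Fold change relative to DMSO, fitted in both directions.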

Read-out in assay [4]: BCL2L11 (gene 10018)
The experiment in a line: LTEA_HepaRG_BCL2L11: Life Technologies and Expression Analysis (LTEA) Assay for Bcl-2 (BCL2L11) gene using HepaRG (AID 2283473). The method, boiled down: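 HepaRG, 48 h exposure, 8-pt half-log series from 100 uM in 0.5% DMSO, duplicates; qRT-PCR (Fluidigm TaqMan) for BCL2L11, housekeeping-normalized; bidirectional curve fit relative to DMSO baseline.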

Read-out in assay [5]: Apolipoprotein A-V (APOA5) gene, APOA5 (gene 116519)
Kind of assay: LTEA_HepaRG_APOA5: Life Technologies and Expression Analysis (LTEA) Assay for Apolipoprotein A-V (APOA5) gene using HepaRG (AID 2283474). In outline:
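HepaRG, 48 h chemical exposure in serum-free induction medium, 8-pt half-log series (top 100 uM), 0.5% DMSO vehicle, duplicates. Readout: APOA5 mRNA by qRT-PCR, housekeeping-normalized; bidirectional fit vs DMSO baseline.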

Read-out in assay [6]: Apoptosis regulator Bcl-2 (Homo sapiens) (UniProt P10415)
The experiment in a line: LTEA_HepaRG_BCL2: Life Technologies and Expression Analysis (LTEA) Assay for Bcl-2 gene using HepaRG (AID 2283475). In outline:
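Each chemical was tested in duplicate on HepaRG cultures held in serum-free induction medium for 48 h, highest concentration 100 uM with half-log dilutions. Transcript levels came from multiplexed qRT-PCR, normalised to housekeeping genes; activity was scored in either direction relative to DMSO.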

Read-out in assay [7]: Bcl-2 (BID) gene, BID (gene 637)
Kind of assay: LTEA_HepaRG_BID: Life Technologies and Expression Analysis (LTEA) Assay for Bcl-2 (BID) gene using HepaRG (AID 2283476). The method, boiled down:
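Assay used HepaRG hepatic cells treated 48 h in serum-free medium with half-log dilutions from 100 uM. Endpoint: BID mRNA, qRT-PCR, normalized to ACTB/GAPDH/POLR2A.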

Read-out in assay [8]: Caspase-3 (Homo sapiens) (UniProt P42574)
The experiment in a line: LTEA_HepaRG_CASP3: Life Technologies and Expression Analysis (LTEA) Assay for cysteine-aspartic acid protease (CASP3) using HepaRG (AID 2283477). In outline:
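HepaRG, 48 h exposure, 8 conc. (top 100 uM, half-log steps, duplicate), 0.5% DMSO vehicle; qRT-PCR of CASP3 transcript, housekeeping-normalised (ACTB/GAPDH/POLR2A); bidirectional curve fit vs DMSO baseline.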

Read-out in assay [9]: cysteine-aspartic acid protease (CASP8), CASP8 (gene 841)
Kind of assay: LTEA_HepaRG_CASP8: Life Technologies and Expression Analysis (LTEA) Assay for cysteine-aspartic acid protease (CASP8) using HepaRG (AID 2283480). The method, boiled down: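 CASP8 transcript measured by TaqMan qRT-PCR with ACTB/GAPDH/POLR2A normalization, after 48 h chemical exposure of HepaRG cells in serum-free induction medium. Eight concentrations, top 100 uM, half-log steps, 0.5% DMSO vehicle; fits in both directions versus DMSO.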

Read-out in assay [10]: DNA damage-inducible transcript 3 (DDIT3), DDIT3 (gene 1649)
Kind of assay: LTEA_HepaRG_DDIT3: Life Technologies and Expression Analysis (LTEA) Assay for DNA damage-inducible transcript 3 (DDIT3) using HepaRG (AID 2283488). In outline: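 Eight-point concentration-response (100 uM highest, half-log dilutions) in HepaRG, 48 h, duplicate wells. Endpoint: qRT-PCR mRNA, normalized (ACTB, GAPDH, POLR2A), bidirectional fitting with DMSO as baseline.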

Read-out in assay [11]: Pro-epidermal growth factor (Homo sapiens) (UniProt P01133)
The experiment in a line: LTEA_HepaRG_EGF: Life Technologies and Expression Analysis (LTEA) Assay for Epidermal growth factor (EGF) using HepaRG (AID 2283489). The method, boiled down: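 qRT-PCR readout of EGF transcript after 48 h chemical exposure of HepaRG cells; eight concentrations from 100 uM down in half-log steps, duplicate wells, 0.5% DMSO vehicle. Bidirectional curve fitting against DMSO baseline.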

Read-out in assay [12]: Cytochrome P450 (CYP24A1), CYP24A1 (gene 1591)
The experiment in a line: LTEA_HepaRG_CYP24A1: Life Technologies and Expression Analysis (LTEA) Assay for Cytochrome P450 (CYP24A1) using HepaRG (AID 2283478). The method, boiled down: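 qRT-PCR read-out: CYP24A1 transcript levels normalized to three housekeeping genes, bidirectional curve fits against 0.5% DMSO baseline. Human HepaRG cells treated 48 h with chemicals at eight concentrations from 100 uM in half-log steps.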

Read-out in assay [13]: Cytochrome P450 (CYP1A2), CYP1A2 (gene 1544)
The experiment in a line: LTEA_HepaRG_CYP1A2: Life Technologies and Expression Analysis (LTEA) Assay for Cytochrome P450 (CYP1A2) using HepaRG (AID 2283479). The method, boiled down: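 HepaRG, 48 h exposure, top 100 uM, half-log 8-pt, 0.5% DMSO vehicle, duplicates. Readout: TaqMan qRT-PCR of CYP1A2 mRNA, housekeeping-normalized (ACTB/GAPDH/POLR2A). Gain/loss fit relative to DMSO baseline.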

Read-out in assay [14]: Cytochrome P450 (CYP2B6), CYP2B6 (gene 1555)
Kind of assay: LTEA_HepaRG_CYP2B6: Life Technologies and Expression Analysis (LTEA) Assay for Cytochrome P450 (CYP2B6) using HepaRG (AID 2283481). The method, boiled down:
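Read-out is CYP2B6 mRNA by TaqMan qRT-PCR, normalized to three housekeeping genes and fitted bidirectionally against 0.5% DMSO baseline. Human HepaRG cells received test chemicals for 48 h, top concentration 100 uM, half-log dilutions.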

Read-out in assay [15]: Cytochrome P450 2C19 (Homo sapiens) (UniProt P33261)
The experiment in a line: LTEA_HepaRG_CYP2C19: Life Technologies and Expression Analysis (LTEA) Assay for CYP2C19 using HepaRG (AID 2283482). The method, boiled down:
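HepaRG, 48 h chemical exposure, 8-pt half-log series from 100 uM in 0.5% DMSO, duplicates. Readout: CYP2C19 mRNA by TaqMan qRT-PCR, housekeeping-normalized. Bidirectional fit vs DMSO baseline; phenobarbital 1mM as induction control.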

Read-out in assay [16]: CYP2C8 (gene 1558)
The experiment in a line: LTEA_HepaRG_CYP2C8: Life Technologies and Expression Analysis (LTEA) Assay for CYP2C8 using HepaRG (AID 2283483). The method, boiled down: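 CYP2C8 expression measured by TaqMan qRT-PCR and normalized to three housekeeping genes. HepaRG cultures were treated for 48 h with an eight-point half-log series topping at 100 uM, vehicle 0.5% DMSO, duplicates; fitted both directions against DMSO.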

Read-out in assay [17]: CYP2C9 (gene 1559)
The experiment in a line: LTEA_HepaRG_CYP2C9: Life Technologies and Expression Analysis (LTEA) Assay for CYP2C9 using HepaRG (AID 2283484). The method, boiled down: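 CYP2C9 transcript level, quantified by TaqMan qRT-PCR against three housekeeping genes, was fitted bidirectionally relative to 0.5% DMSO. HepaRG cultures were treated 48 h, in duplicate, at eight half-log concentrations topping at 100 uM.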

Read-out in assay [18]: CYP2E1 (gene 1571)
The experiment in a line: LTEA_HepaRG_CYP2E1: Life Technologies and Expression Analysis (LTEA) Assay for CYP2E1 using HepaRG (AID 2283485). The method, boiled down:
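Assay uses 48 h exposure of HepaRG hepatic cells, eight concentrations to 100 uM. Expression of CYP2E1 is quantified by TaqMan qRT-PCR with ACTB, GAPDH and POLR2A normalization; curves fitted in both directions relative to vehicle.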

Read-out in assay [19]: Cytochrome P450 3A4 (Homo sapiens) (UniProt P08684)
The experiment in a line: LTEA_HepaRG_CYP3A4: Life Technologies and Expression Analysis (LTEA) Assay for CYP3A4 using HepaRG (AID 2283487). In outline:
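CYP3A4 transcript measured by TaqMan qRT-PCR and normalized to three housekeeping genes after 48 h chemical exposure of human HepaRG cells. Top concentration 100 uM, half-log steps, 0.5% DMSO vehicle; gain or loss fitted against DMSO baseline.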

Read-out in assay [20]: CYP4A11 (gene 1579)
The experiment in a line: LTEA_HepaRG_CYP4A11: Life Technologies and Expression Analysis (LTEA) Assay for CYP4A11 using HepaRG (AID 2283486). In outline: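 CYP4A11 transcript levels were quantified by TaqMan qRT-PCR after HepaRG human liver cells were treated for 48 hours with test chemicals (top 100 uM, half-log dilutions, 0.5% DMSO). Gain or loss of signal was fitted relative to DMSO.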

Sequence of Apoptosis regulator Bcl-2 (Homo sapiens) (P10415 whole entry, looked up): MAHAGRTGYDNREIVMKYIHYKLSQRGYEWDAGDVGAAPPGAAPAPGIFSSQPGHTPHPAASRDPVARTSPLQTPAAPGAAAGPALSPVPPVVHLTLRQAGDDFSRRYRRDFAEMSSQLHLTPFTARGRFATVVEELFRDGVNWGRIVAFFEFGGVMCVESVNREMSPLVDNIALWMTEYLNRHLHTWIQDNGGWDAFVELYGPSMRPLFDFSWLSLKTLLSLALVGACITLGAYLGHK
Sequence of Cytochrome P450 2C19 (Homo sapiens) (P33261 whole entry, looked up): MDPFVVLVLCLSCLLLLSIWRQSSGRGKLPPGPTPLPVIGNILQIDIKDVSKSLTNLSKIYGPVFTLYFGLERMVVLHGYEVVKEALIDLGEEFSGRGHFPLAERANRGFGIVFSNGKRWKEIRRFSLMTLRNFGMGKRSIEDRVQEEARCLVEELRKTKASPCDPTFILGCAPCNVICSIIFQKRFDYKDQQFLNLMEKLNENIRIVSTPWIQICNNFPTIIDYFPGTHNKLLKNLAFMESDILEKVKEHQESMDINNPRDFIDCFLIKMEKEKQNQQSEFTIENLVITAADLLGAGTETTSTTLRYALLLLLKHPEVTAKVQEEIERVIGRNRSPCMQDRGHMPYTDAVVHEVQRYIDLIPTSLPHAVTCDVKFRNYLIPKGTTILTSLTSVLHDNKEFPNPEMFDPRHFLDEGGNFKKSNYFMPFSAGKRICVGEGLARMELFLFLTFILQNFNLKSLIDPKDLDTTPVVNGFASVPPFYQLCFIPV
Sequence of Caspase-3 (Homo sapiens) (P42574 whole entry, looked up): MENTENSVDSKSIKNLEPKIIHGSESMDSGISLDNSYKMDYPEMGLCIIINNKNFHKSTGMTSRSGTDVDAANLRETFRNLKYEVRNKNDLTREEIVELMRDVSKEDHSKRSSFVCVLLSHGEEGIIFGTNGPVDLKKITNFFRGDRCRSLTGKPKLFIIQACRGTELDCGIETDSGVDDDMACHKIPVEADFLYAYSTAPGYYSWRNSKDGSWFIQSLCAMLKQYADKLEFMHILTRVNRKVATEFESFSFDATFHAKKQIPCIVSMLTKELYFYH
Sequence of Cytochrome P450 3A4 (Homo sapiens) (P08684 whole entry, looked up): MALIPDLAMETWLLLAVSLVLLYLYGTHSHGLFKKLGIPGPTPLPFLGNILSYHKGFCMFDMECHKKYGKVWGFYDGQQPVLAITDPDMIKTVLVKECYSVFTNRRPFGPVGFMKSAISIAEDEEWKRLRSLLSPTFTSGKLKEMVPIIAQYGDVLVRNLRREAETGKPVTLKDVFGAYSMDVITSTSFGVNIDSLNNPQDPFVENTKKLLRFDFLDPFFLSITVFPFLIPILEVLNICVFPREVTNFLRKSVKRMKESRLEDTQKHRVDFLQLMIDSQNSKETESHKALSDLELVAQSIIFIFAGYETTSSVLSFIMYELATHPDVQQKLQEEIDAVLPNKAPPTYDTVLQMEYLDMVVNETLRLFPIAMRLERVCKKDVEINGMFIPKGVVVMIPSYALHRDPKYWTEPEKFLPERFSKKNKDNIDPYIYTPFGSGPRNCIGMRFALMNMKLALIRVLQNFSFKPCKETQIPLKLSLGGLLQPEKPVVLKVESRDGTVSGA

Turning to `CC(=O)[C@@]1(O)CC[C@H]2[C@@H]3CCC4=CC(=O)CC[C@]4(C)[C@H]3CC[C@@]21C`, the result in assay [1], in [2], in [4], in assay [5], in [6] and in assay [7] was inactive. Moreover, the outcome in assay [8], in assay [9], in assay [10] and in [11] was inactive. Also, the half-maximal activity concentration (AC50) in assay [3] is 50 µM (active).

For the compound `CC(=O)O[C@]1(C(C)=O)CC[C@H]2[C@@H]3C=C(Cl)C4=CC(=O)[C@@H]5C[C@@H]5[C@]4(C)[C@H]3CC[C@@]21C`, the AC50 is 50 µM (active) in [1]; 50 µM (active) in assay [3]; 84.3 µM (active) in assay [5]; 3.16 nM (active) in [12]; 78.7 µM (active) in [13]; 50 µM (active) in [14]. The AC50 in [15] is 63.5 µM (active); in assay [17], 50 µM (active); in [18], 36.9 µM (active); in [10], 18.5 µM (active). Further, the compound was called inactive in [2], in [4], in [6], in assay [7], in [8] and in [9]. Also, the call in assay [16] and in [11] was inactive.

With `NC1CCCCC1`, the outcome in assay [1], in assay [2], in assay [3], in assay [4], in assay [5] and in assay [6] was inactive. For the same compound, the outcome in assay [7], in assay [8], in assay [12], in [13], in assay [9] and in [14] was inactive. Also, the compound was classed as inactive in [15], in [16], in [17], in assay [18], in assay [19] and in assay [11].

Consider `O=C1O[C@H]([C@H](O)CO)C(O)=C1O`, for which the compound was classed as inactive in assay [1], in assay [2], in assay [3], in [4], in [6] and in assay [7]. Also, the outcome in [8], in assay [12], in [13], in assay [9], in assay [14] and in [15] was inactive. For the same compound, the compound was classed as inactive in assay [16], in assay [17], in assay [18], in [20], in [19] and in assay [10]. The outcome in assay [11] was inactive.

Source of the values: PubChem BioAssay (EPA / NIEHS).
